Some test systems named below: HCT-15 colon; HT29 colon; SNB-75 CNS; SNB-19 CNS; U251 CNS; PC-3 prostate; SK-MEL-5 melanoma; UACC-62 melanoma; LOX IMVI melanoma; SK-MEL-28 melanoma; SK-MEL-2 melanoma; EKVX NSCLC; SN12C renal; UO-31 renal; TK-10 renal; ACHN renal; CAKI-1 renal; A498 renal; CCRF-CEM leukemia; MOLT-4 leukemia.
Common to all, as to assay: NCI-60 one-dose screen, 48 h (100 = growth as untreated, 0 = no growth, -100 = all killed)
Conditions in all cases: 10 µM unless noted

SMILES strings stand for the structures. This is part of a sample that, as a whole, favours compounds with a hit. Of some 83,000 tested, about 20% had one in any assay.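 Growth was measured after 48 h exposure to one concentration of compound in 96-well plates. Values under 10 count as active.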 Unmarked numbers belong to inactive results. Calls of active or inactive are those of the source.

Consider `O=C(NCc1ccccc1)Nc1ccccc1CNc1nc(Nc2ccc(OCCN3CCCC3)cc2)ncc1Cl`, for which the growth was 56.6% in the assay with HCT-15 colon; 68.4% with HT29 colon; 82.4% in the assay on SNB-75 CNS; 94.3% in the assay on SNB-19 CNS; 45.5% with U251 CNS; 94.5% in the assay on PC-3 prostate. Besides, the growth in the assay on SK-MEL-5 melanoma is 95.2%; with UACC-62 melanoma it was 98.6%; in the assay on LOX IMVI melanoma, 88.8%; in the assay with SK-MEL-28 melanoma, 105%; in the assay with SK-MEL-2 melanoma it was 108%; in the assay with EKVX NSCLC it was 99.2%. The growth is 101% in the assay with SN12C renal; 71.7% in the assay with UO-31 renal; 110% with TK-10 renal; 92.3% in the assay on ACHN renal; 106% in the assay on CAKI-1 renal; 77.2% with A498 renal. In addition, the growth in the assay with CCRF-CEM leukemia is 20%; with MOLT-4 leukemia it was 74.1%.

For the molecule `COC(=O)/C=C1/SC(=Nc2ccc(C)cc2)N(CCc2c[nH]c3ccc(O)cc23)C1=O`, the growth with HCT-15 colon was 14.7%; in the assay on HT29 colon, 90.9%; in the assay on SNB-75 CNS it was 52%; with SNB-19 CNS, 51.8%; in the assay with U251 CNS, 34.7%; in the assay with PC-3 prostate it was 39%. For the same molecule, the growth in the assay on SK-MEL-5 melanoma was 50.5%; with UACC-62 melanoma, 42.2%; in the assay with LOX IMVI melanoma, -17.8% (active); with SK-MEL-28 melanoma, 48.4%; with SK-MEL-2 melanoma, 35.4%; in the assay with EKVX NSCLC it was 49.6%. For the same molecule, the growth with SN12C renal was 45.4%; in the assay with UO-31 renal, 46.8%; in the assay with TK-10 renal, 94.6%; with ACHN renal, 57.4%; in the assay on CAKI-1 renal it was 69.9%; with A498 renal, 67.1%. The growth in the assay on CCRF-CEM leukemia was 1.81% (active); in the assay with MOLT-4 leukemia it was -8.16% (active).

As to `C/C(=N\NC(=O)c1ccccc1O)c1cccc(/C(C)=N/NC(=O)c2ccccc2O)n1`, the growth in the assay on HCT-15 colon was 42.4%; in the assay with HT29 colon it was 41.2%; with SNB-75 CNS it was 74.9%; in the assay on SNB-19 CNS, 20%; with U251 CNS, 20%; with PC-3 prostate, 48%. The growth was 38% with SK-MEL-5 melanoma; 52% in the assay on UACC-62 melanoma; 35.8% with LOX IMVI melanoma; 52.2% in the assay with SK-MEL-28 melanoma; 95.2% in the assay with SK-MEL-2 melanoma; 30% in the assay with EKVX NSCLC. Further, the growth with SN12C renal is 55%; with UO-31 renal it was 38.6%; in the assay on TK-10 renal it was 41%; in the assay with ACHN renal, 39.7%; with CAKI-1 renal it was 14.5%; in the assay on A498 renal it was 71.9%. The results for the growth with CCRF-CEM leukemia and with MOLT-4 leukemia were 21.8% and 24.5%, respectively.

Consider `COC(=O)c1c2c(c(C)[n+]([O-])c1C)C(=O)C=C(NCc1ccc(Br)cc1)C2=O`, for which the growth in the assay with HCT-15 colon was -63% (active); with HT29 colon, -5.46% (active); with SNB-75 CNS it was -98.6% (active); in the assay with SNB-19 CNS it was -87.2% (active); with U251 CNS, -41% (active); in the assay with PC-3 prostate, -11.1% (active). The growth was -97.5% (active) in the assay on SK-MEL-5 melanoma; -59.5% (active) in the assay on UACC-62 melanoma; -75.7% (active) in the assay on LOX IMVI melanoma; -39.6% (active) with SK-MEL-28 melanoma; -54% (active) in the assay on SK-MEL-2 melanoma; -85.3% (active) with EKVX NSCLC. Besides, the growth was -77.7% (active) in the assay on SN12C renal; -85.8% (active) in the assay on UO-31 renal; 2.5% (active) with TK-10 renal; -73.2% (active) with ACHN renal; -25.7% (active) in the assay on CAKI-1 renal; -86.4% (active) with A498 renal. Moreover, the growth is -12.6% (active) with CCRF-CEM leukemia and -21.7% (active) in the assay on MOLT-4 leukemia.

For the molecule `O=C(/C=C/c1cn(-c2ccccc2)nc1-c1ccc([N+](=O)[O-])cc1)c1ccc(Cl)cc1`, the growth with HCT-15 colon is 46.8%; in the assay with HT29 colon it was 52.5%; with SNB-75 CNS, -5.08% (active); in the assay with SNB-19 CNS, 52.8%; in the assay on U251 CNS, 9.68% (active); in the assay with PC-3 prostate, 58.8%. For the same molecule, the growth is 71.5% in the assay with SK-MEL-5 melanoma; 58.9% in the assay on UACC-62 melanoma; 37.8% with LOX IMVI melanoma; 56.7% in the assay with SK-MEL-28 melanoma; 96.2% in the assay on SK-MEL-2 melanoma; 60.7% with EKVX NSCLC. Besides, the growth in the assay on SN12C renal is 50.5%; with UO-31 renal, 41.2%; in the assay on TK-10 renal it was 14.1%; in the assay on ACHN renal it was 52.3%; in the assay on CAKI-1 renal, 31.9%; with A498 renal it was 78.5%. The growth in the assay on CCRF-CEM leukemia and in the assay with MOLT-4 leukemia was 38% in each case.

Consider `Cc1ccc(Cl)cc1Nc1nc(C(F)(F)F)ccc1C(=O)N/N=C/c1cccnc1`, for which the growth in the assay with HCT-15 colon is 19.2%; with HT29 colon, 34.6%; in the assay with SNB-75 CNS, 52%; in the assay with SNB-19 CNS it was 36.8%; in the assay with U251 CNS, 2.89% (active); in the assay with PC-3 prostate, 32.4%. Moreover, the growth was -16.4% (active) in the assay with SK-MEL-5 melanoma; 27.6% with UACC-62 melanoma; 18.6% with LOX IMVI melanoma; 39.9% in the assay with SK-MEL-28 melanoma; -5.85% (active) in the assay on SK-MEL-2 melanoma; 12.7% with EKVX NSCLC. Also, the growth was 36.4% in the assay with SN12C renal; 15% with UO-31 renal; 24.3% in the assay with TK-10 renal; 10.2% in the assay with ACHN renal; 14.3% in the assay with CAKI-1 renal; 34% in the assay on A498 renal. In addition, the growth was 10.6% in the assay with CCRF-CEM leukemia and 3.8% (active) in the assay with MOLT-4 leukemia.

`CCc1ccc(C(=O)/C=C/C23c4ccccc4C(c4ccccc42)C2C(=O)NC(=O)C23)cc1` (stereo not given): the growth with HCT-15 colon was -10.3% (active); in the assay with HT29 colon, 1.59% (active); in the assay with SNB-75 CNS, 26.3%; in the assay on SNB-19 CNS, 12%; in the assay with U251 CNS, -25% (active); with PC-3 prostate it was 13.3%. The growth with SK-MEL-5 melanoma was 10%; in the assay on UACC-62 melanoma it was -6.86% (active); in the assay with LOX IMVI melanoma it was -68.7% (active); in the assay with SK-MEL-28 melanoma, -23.7% (active); with SK-MEL-2 melanoma, 3.45% (active); in the assay on EKVX NSCLC, 23.2%. Also, the growth with SN12C renal was -7.89% (active); in the assay on UO-31 renal, 22.1%; in the assay with TK-10 renal it was 18%; in the assay on ACHN renal, 0.0344% (active); with CAKI-1 renal, 27.5%; in the assay on A498 renal it was 5.29% (active). In addition, the figures for the growth in the assay on CCRF-CEM leukemia and with MOLT-4 leukemia were 0.462% (active) and 2.03% (active), respectively.

For the molecule `CCCCC[C@@H]1Cc2cc(O)c(C(=O)O)c3c2[C@H](C[C@]2(OC[C@@H](CC(=O)[C@@](C)(CC)C(=O)OC)[C@@H]2C)O3)O1`, the growth in the assay with HCT-15 colon was 91.6%; with HT29 colon it was 116%; in the assay with SNB-75 CNS, 96.9%; in the assay on SNB-19 CNS it was 94.3%; in the assay with U251 CNS, 103%; with PC-3 prostate it was 106%. Further, the growth with SK-MEL-5 melanoma was 108%; with UACC-62 melanoma it was 88.9%; in the assay on LOX IMVI melanoma, 103%; in the assay with SK-MEL-28 melanoma, 118%; in the assay with SK-MEL-2 melanoma, 101%; with EKVX NSCLC, 113%. In addition, the growth was 92.4% in the assay with SN12C renal; 99.6% in the assay with UO-31 renal; 109% in the assay on TK-10 renal; 97.5% in the assay with ACHN renal; 99.9% in the assay on CAKI-1 renal; 122% in the assay with A498 renal. In addition, the growth in the assay on CCRF-CEM leukemia is 116%; in the assay with MOLT-4 leukemia, 90.2%.

Values taken from PubChem BioAssay (NCI).
